# Screening results deposited in PubChem by National Center for Advancing Translational Sciences (NCATS).
# Only some compounds are listed: those with a hit (about 0.64% of all), similar ones and a draw of the others.
# EPAC1 antag: EPAC1 (human) antagonism. EPAC1 GEF assay, Rap1b-BODIPY-GDP exchange fluorescence. actives 0.14% (n = 360,000). Potency, µM (series often up to 115 µM), for the others: top-dose activity change, negative = inhibition, most hits filed as inhibitors. O95398;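 also: potency is read from the fitted curve at half-maximal effect; plate controls were vehicle for no effect and positive control for full effect; nearly all actives have a fitted effect of over 50% in size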
# Target sequence (O95398 whole entry, looked up): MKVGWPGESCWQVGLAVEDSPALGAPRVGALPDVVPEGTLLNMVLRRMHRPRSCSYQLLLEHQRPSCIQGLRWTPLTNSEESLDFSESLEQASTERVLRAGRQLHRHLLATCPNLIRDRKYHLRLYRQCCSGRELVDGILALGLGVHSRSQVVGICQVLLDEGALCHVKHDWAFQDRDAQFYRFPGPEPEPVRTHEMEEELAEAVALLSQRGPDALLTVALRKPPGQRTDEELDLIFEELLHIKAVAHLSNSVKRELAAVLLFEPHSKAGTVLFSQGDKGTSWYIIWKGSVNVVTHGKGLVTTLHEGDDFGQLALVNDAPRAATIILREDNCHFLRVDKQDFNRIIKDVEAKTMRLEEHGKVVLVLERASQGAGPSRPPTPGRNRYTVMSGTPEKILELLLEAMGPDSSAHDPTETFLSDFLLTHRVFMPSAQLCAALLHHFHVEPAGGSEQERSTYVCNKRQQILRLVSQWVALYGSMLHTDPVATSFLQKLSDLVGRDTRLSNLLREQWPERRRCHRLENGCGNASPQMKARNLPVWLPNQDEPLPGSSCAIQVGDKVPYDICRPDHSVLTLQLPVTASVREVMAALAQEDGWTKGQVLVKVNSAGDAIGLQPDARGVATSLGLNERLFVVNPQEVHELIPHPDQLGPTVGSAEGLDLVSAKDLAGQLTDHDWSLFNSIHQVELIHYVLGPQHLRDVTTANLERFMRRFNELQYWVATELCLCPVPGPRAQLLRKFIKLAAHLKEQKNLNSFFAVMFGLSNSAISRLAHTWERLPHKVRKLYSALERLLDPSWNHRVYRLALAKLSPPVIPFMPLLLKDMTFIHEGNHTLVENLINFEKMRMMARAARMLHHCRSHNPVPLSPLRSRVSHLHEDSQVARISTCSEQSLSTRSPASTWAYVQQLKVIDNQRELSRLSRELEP
# EPAC2 antag: EPAC2 (human) antagonism; actives 0.18% (n = 360,000); Potency, µM (series often up to 114 µM), for the others: at the highest dose activity, negative = inhibition, usual class: inhibitors; EPAC2 GEF exchange of Rap1B-BODIPY-GDP, fluorescence; Q8WZA2; also: potency is read from the fitted curve at half-maximal effect; % is scaled to controls: 0 for no effect and ±100 for the full control effect; nearly all actives have a fitted effect of over 45% in size
# EPAC2 agonist: agonists of human EPAC2 (RAPGEF4) | Q8WZA2 | EPAC2 activation, biochemical qHTS; response scale: 100% = 6.5 mM cAMP response | Potency, µM (titrated, usually from 154 µM), inactives show top-dose activation, usual class: activators | actives 0.079% (n = 360,000); also: potency is read from the fitted curve at half-maximal effect; nearly all actives have a fitted effect of over 50% in size
#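 Each well held 100 nM EPAC2, 250 nM RAP1B-BODIPY-GDP and 50 uM GDP. Fluorescence, read at 5-min intervals to 30 min, was referenced to a 6.5 mM cAMP positive control.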
# PKM2 activator: activators of human pyruvate kinase M2 | purified PKM2, Kinase-Glo ATP luminescence, activation; response scale: 0% is enzyme alone, no compound | P14618 | actives 0.34% (n = 260,000) | Potency, µM (titrated, usually from 57.5 µM), without a hit: at the top dose activation, most hits filed as activators; also: potency is read from the fitted curve at half-maximal effect; % is scaled to controls: 0 for no effect and ±100 for the full control effect; nearly all actives have a fitted effect of over 55% in size
#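 Purified hPK-M2 (>95% pure) converted ADP (0.1 mM final) to ATP with 0.5 mM PEP in 50 mM imidazole pH7.2, KCl, MgCl2, Tween 20, BSA; 1 h at room temperature. ATP detected by Kinase-Glo luminescence.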
# IL2 activator: activates IL-2 in a cell-based reporter assay. IL-2 activation reporter assay, cell-based qHTS; stimulated with anti-CD3/CD4/CD28 beads; in transgenic mouse T cells. activation, % (series mostly up to about 46 µM). actives 0.065% (n = 360,000). AID 652025; in the data active = activation above about 50%; inconclusive = mostly about 30% to 49%; also: 0% is about no effect
#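 Using fluorescent plate cytometry, EGFP and DsRed are detected in transgenic mouse T cells stimulated 18 h at 37 degrees C with antibody-coated beads after 60 min compound pretreatment.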
# EPAC1 ag: activates human EPAC1 exchange factor; EPAC1 agonist qHTS, biochemical assay; response scale: 100% = response to 6.5 mM cAMP; O95398; actives 0.073% (n = 360,000); Potency, µM (series often up to 154 µM), for the others: at the highest dose activation, hits mostly activators; also: potency is read from the fitted curve at half-maximal effect; nearly all actives have a fitted effect of over 60% in size
#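 Compounds were pinned as a concentration titration into mixtures of EPAC1 (100 nM), BODIPY-GDP-loaded Rap1B (250 nM) and GDP (50 uM). After 5 min at room temperature, fluorescence was followed for 30 min; activity was scaled to 6.5 mM cAMP.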
# Numbers without * were called inactive; ? = inconclusive; · = no result given; [ ] = dose if it differs, or a comment. Unless noted, calls follow the shape of the dose curve; as a rule, active = well fitted curve in the direction sought with a large enough effect; inconclusive = small, poorly fitted or top-dose-only effect, or another doubt; inactive = no such curve, though single readings can be large; an effect the other way counts as inactive or inconclusive.
SMILES,EPAC1 antag,EPAC2 antag,EPAC2 agonist,PKM2 activator,IL2 activator,EPAC1 ag
O=S(=O)(c1ccc2c(c1)OCCO2)N1CCN(c2cccc(Cl)c2)CC1,6%,11%,9%,2.8µM*,1,15%
Cc1c(C)c2cc(Cl)c(OCC(=O)Nc3ccccn3)cc2oc1=O,3%,4%,3%,·,-2,0%
N#CC(C(=O)NCc1ccccc1)c1nc2ccccc2nc1N1CCCC1 (configuration not stated),59%,115%[57.1 µM],89µM*,-1%,153*,16%
O=C(NCCOC(=O)c1ccc(S(=O)(=O)N2CCOCC2)cc1)c1cccnc1,-13%,-1%,6%,10%,0,0%
COc1ccc(OCC(O)CN(CCO)CC(O)Cn2ccc3ccccc32)cc1 (configuration not stated),-2%,-17%,8%,2%,-1,-4%
Cc1ccc(-n2c(O)c(/C=N/NC(=O)C3COc4ccccc4O3)c3ccccc3c2=O)cc1 (configuration not stated),18%,-2%,-16%,1%,-1,-2%
O=C(CSc1cccc2cccnc12)Nc1cccc(S(=O)(=O)N2CCOCC2)c1,-9%,-24%,5%,5%,0,-5%
Cc1nnc(NC(=O)CSc2ccc(-c3ccco3)nn2)s1,-4%,-1%,-1%,20µM*,-2,0%
Cc1cc(C)nc(NS(=O)(=O)c2ccc(NC(=O)CN3C(=O)S/C(=C\c4ccccc4)C3=O)cc2)n1,79µM*,-11%,6%,0%,-3,6%
O=c1c2c3c(sc2[nH]c(=S)n1Cc1ccco1)CCC3,-11%,8%,-4%,11µM*,-1,8%
C=CCn1c(-c2ccc(S(=O)(=O)N3CCOCC3)cc2)csc1=Nc1ccccc1,6%,0%,7.9µM*,0%,0,2%
COc1cc2cc(CCCOC(=O)CCC(=O)O)oc(=O)c2cc1OC,-12%,13%,9%,·,0,-19%
Cc1ccc(N=Nc2c(O)[nH]c3ccc(F)cc23)cc1,?,36%,-129%,8%,269*,-3%
COc1ccccc1N=Cc1c(C)c(C#N)c2[nH]c3ccccc3n2c1=O,-21%,17%,3%,2%,126*,-7%
O=C(CSc1nnc(-c2ccncc2)s1)Nc1ccccc1,9%,1%,-1%,4µM*,1,9%
Oc1c(C=C2N=c3ccccc3=N2)sc(=S)n1-c1ccccc1,2%,3%,3%,-11%,0,-8%
Cc1cc(OC(=O)c2c(C)cc(OC(=O)c3c(C)cc(O)cc3O)cc2O)cc(O)c1C(=O)O,56µM*,-3%,2%,·,-2,-6%
C/C(=C\C(=O)c1cccnc1)Nc1ccc(O)cc1,-5%,2%,7%,2%,1,3%
COc1cccc(CNC(=O)Nc2cccs2)c1,1%,7%,-13%[15.6 µM],27%,0,2%
C#CCOCCOCCOCCNc1nc(N2CCN(C(=O)CCCCCCCCCCNC(=O)[C@H](CO)n3cc(CCCSC)nn3)CC2)nc(N2CCN(C(=O)CCCCCCCCCCNC(=O)[C@H](CCCN=C(N)N)n3cc(C[C@@H](C)CC)nn3)CC2)n1,56µM*,?,-19%,·,0,-30%
Clc1ccccc1-c1nn2c(Cn3cnc4ccccc43)nnc2s1,-8%,24%,-2%,4µM*,0,-7%
CCCCn1c(NC(=O)c2ccccc2Cl)c(C#N)c2nc3ccccc3nc21,?,?,-2%,2%,-2,-1%
O=C1NC(=S)SC1=Cc1cccs1,?,?,8%,·,-1,-10%
COc1cc(/C=C2/SC(=S)N(CC(=O)Nc3cccnc3)C2=O)cc(OC)c1OC,-3%,3%,9%,-1%,123*,-1%
CCCn1c(N)c(N(CCOC)C(=O)CSCC(=O)Nc2cccc(C)c2)c(=O)[nH]c1=O,-15%,9%,3%,·,3,100µM*
SMILES,EPAC1 antag,EPAC2 antag,EPAC2 agonist,PKM2 activator,IL2 activator,EPAC1 ag
O=[N+]([O-])c1ccc(Cl)c(S(=O)(=O)NCCc2ccccn2)c1,-13%,4%,1%,·,2,4%
Cc1ccc(S(=O)c2ccc([N+](=O)[O-])c3nonc23)cc1 (configuration not stated),?,50µM*,29%,·,0,8%
Cc1c(Cl)cnc(NC(=O)COC(=O)c2cccc(S(=O)(=O)N3CCOCC3)c2)c1Cl,-6%,14%,5%,·,-1,0%
COc1cccc(NC(=O)CN(C)C(=O)CNC(=O)c2ccc(Oc3ccccc3)cc2)c1,1%,4%,10%,·,-1,63µM*
Cn1c2cc(Br)sc2c2cnn(Cc3c(F)cccc3Cl)c(=O)c21,-12%,-10%,10%,·,2,7%
CCOC(=O)C1(CC2CCCCO2)CCN(Cc2cn[nH]c2-c2cccc(F)c2)CC1 (configuration not stated),?,3%,8%,1%,0,-6%
N#C/C(=C\c1cccnc1)C(=O)Nc1cccc(Cl)c1,8%,7%,10%,5.6µM*,1,2%
COc1cccc(/C(O)=C/c2nc3ccc(C(=O)NCCc4cccc(C)c4)cc3[nH]c2=O)c1,3%,-6%,112µM*,-3%,1,89µM*
CCN(CC)c1nc2ccccc2nc1C(C#N)C(=O)NCCc1ccccc1 (configuration not stated),-8%,32µM*,-133%,0%,8,14%
O=C(O)CNS(=O)(=O)c1ccc2c(c1)Cc1cc(S(=O)(=O)NCC(=O)O)ccc1-2,7%,-14%,-1%,0%,2,3%
COc1ccc(C(=O)/C=C/C(=O)N(CC(=O)NC2CCCCC2)Cc2ccccc2OC)c(O)c1,-14%,-5%,-7%,?,0,3%
C(=N\NC1=Nc2cccc3cccc1c23)/c1ccccc1,33%,41%,-65%,-5%,268*,-99%
O=C(NCC(c1ccco1)N1CCCC1)c1cccc(S(=O)(=O)Nc2ccc(Br)cc2)c1 (configuration not stated),3%,-2%,-11%,-3%,-2,2%
CCOc1ccc(NC2CCCCC2NS(=O)(=O)c2ccccc2)cc1 (configuration not stated),-5%,-13%,12%,·,-3,1%
